Assay outcomes from PubChem BioAssay.
Shown are actives, neighbours in structure and some others; about 12% of the full set was active somewhere.
Shiga inhibitor: Shiga toxin inhibition; 290,000 compounds, 9.2% hits; AID 2315; Vero cells, Shiga toxin protein synthesis inhibition reporter; inhibition, % at 38.7 µM; in the data active means inhibition mostly above about 28%, no sharp cut-off; inactive means mostly below about 43%
CHX counter: affects cycloheximide protein synthesis inhibition readout, counter-screen | 300,000 compounds, 12% hits | AID 2314 | max response, % | cell reporter, cycloheximide protein synthesis inhibition counterscreen; in the data active means max response mostly above about 13%, no sharp cut-off; inactive means mostly below about 14%; further: read at 38.3 µM for the half of the compounds with a filed dose
Marburg entry inh: blocks Marburg virus binding to or entry into cells; Potency, µM (doses to about 37.8 µM), hits mostly inhibitors; Marburg virus pseudotyped entry inhibition, cell reporter; 300,000 compounds, 1.8% hits; calls by dose curve; tested in HEK293 cells
Lassa entry inh: blocks Lassa virus binding to or entry into cells | Lassa virus pseudotype entry inhibition, cell reporter | Potency, µM (titrated, usually from 37.9 µM), usual class: inhibitors | 300,000 compounds, 1.2% hits | AID 540256; calls by dose curve; tested in HEK293 cells; further: nearly all actives have a fitted effect of over 50% in size
Each line names hits and unclear results; the compound was inactive in the other large screens.

CCc1ccc(Oc2cc(C)nc(N)n2)cc1	Shiga inhibitor 65, CHX counter 26, Marburg entry inh inconclusive
O=C(COC(=O)c1ccc(Cl)nc1)Nc1ccc2c(c1)OCO2	none
Cc1ccc(C(=O)NNC(=S)NC(=O)c2ccco2)cc1	none
CC(/C=C/c1ccccc1F)=N\NC(=O)c1ccccc1	Shiga inhibitor 159.8, CHX counter 55.2, Lassa entry inh inconclusive
Cc1ccc(SCc2nc3ccccc3[nH]2)cc1	Shiga inhibitor 130.4, CHX counter 44.7, Marburg entry inh inconclusive, Lassa entry inh inconclusive
C(=N\Nc1ncnc2ccccc12)/c1ccccc1	Shiga inhibitor 71, CHX counter 24, Marburg entry inh inconclusive, Lassa entry inh inconclusive
CCOc1ccccc1N1CCN(S(=O)(=O)c2cc(C)ccc2OC)CC1	Shiga inhibitor 64, CHX counter 51, Marburg entry inh inconclusive, Lassa entry inh inconclusive
Cc1cc(N/C(=N\S(=O)(=O)c2ccc(F)cc2F)c2ccccc2)no1	none
O=C(Nc1ccc(Cl)c(S(=O)(=O)Nc2ccccc2Cl)c1)c1cccs1	Lassa entry inh inconclusive
O=C(Nc1ccc2c(c1)C(=O)NC2=O)c1ccccc1Cl	none (no result: Marburg entry inh, Lassa entry inh)
Cc1c(C(=O)NC(c2ccccn2)C(F)(F)F)oc2c(F)cccc12 (stereo unspecified)	none (no result: Marburg entry inh, Lassa entry inh)
COC(=O)CCCNC(=O)c1ccc(OC2CCN(CCc3ccccc3)CC2)cc1	none (no result: Marburg entry inh, Lassa entry inh)
CC(C)OCCCN1CN(S(=O)(=O)c2cccs2)c2nc3ccccc3nc21	CHX counter 14
CSc1ccccc1NC(=O)CO/N=C(\C)c1cc2ccccc2o1	CHX counter 18.0, Marburg entry inh inconclusive, Lassa entry inh inconclusive
Cc1ccc(C(=O)NCc2ccccn2)cc1Cl	Shiga inhibitor 36, CHX counter 25 (no result: Marburg entry inh, Lassa entry inh)
CN(CC(=O)Nc1ccccc1Br)C(=O)c1ccc(-c2ccc(Cl)cc2)o1	Marburg entry inh inconclusive, Lassa entry inh inconclusive
CN(C)CCNC(=O)c1sc2nc(-c3ccccc3)cc(C(F)(F)F)c2c1N	Marburg entry inh 5.01µM, Lassa entry inh inconclusive
O=C(NC(=S)Nc1nc2ccccc2s1)c1ccco1	Shiga inhibitor 30, CHX counter 35, Marburg entry inh inconclusive, Lassa entry inh inconclusive
CC(=O)N/C(N)=N/c1nc2cc(C)ccc2o1	Shiga inhibitor 63.4, CHX counter 36.8 (no result: Marburg entry inh, Lassa entry inh)
COc1cc(/C=N/NC(=O)c2cccnc2)ccc1OCC(=O)N1CCOCC1	none
N#Cc1cc2c(nc1SC1CCCCC1O)CCCC2 (stereo unspecified)	none
Cc1cn2c(=O)cc(COC(=O)c3cccc(NC(=O)c4ccccc4C)c3)nc2s1	none (no result: Shiga inhibitor, CHX counter, Marburg entry inh)
Cc1csc(=O)n1CCC(=O)OCC(=O)Nc1cccc(C#N)c1	none (no result: Shiga inhibitor, CHX counter)
CN1C(=O)C(C(=O)NC(C)(C)C)C2c3ccccc3OC13CCCCC23 (stereo unspecified)	none
Cc1cc(C(=O)NCc2ccco2)no1	none
O=C(c1cc(COc2ccc(F)cc2Cl)on1)N1CC2C[C@@H]3CC1C[C@H](C2)C3	Shiga inhibitor 102, CHX counter 30 (no result: Marburg entry inh, Lassa entry inh)
O=C(NC(=S)Nc1ccc(F)cc1)C1CCCCC1	Shiga inhibitor 89, CHX counter 23
C/C(=N\NC(=O)c1ccccc1[N+](=O)[O-])c1ccc(Br)s1	none
Cc1ccc(CCNC(=O)c2cc(Nc3ccc(C)c(C)c3)nc3ccccc23)cc1	none (no result: Shiga inhibitor, CHX counter, Marburg entry inh)
Cc1nc2c([nH]c3ccc(Br)cc32)s1	Shiga inhibitor 22, CHX counter 15
Cc1c(C(C)C)c(=O)n(-c2ccc(S(=O)(=O)NCc3ccccc3)cc2)n1C	Marburg entry inh inconclusive, Lassa entry inh 2µM
CSCC(=O)N1CCC(n2nccc2NC(=O)CCCc2ccccc2)CC1	CHX counter 21
CCOC(=O)Cc1csc(NC(=O)Nc2ccc(OC(F)(F)F)cc2)n1	Shiga inhibitor 45, CHX counter 23, Marburg entry inh inconclusive, Lassa entry inh inconclusive
Cn1ncc(Br)c1NC(=O)Nc1ccc(Cl)cc1	none (no result: Marburg entry inh, Lassa entry inh)
COc1cccc(CNC(=O)Cn2cccc2C(=O)c2ccccc2)c1	none (no result: Shiga inhibitor, CHX counter)
CCn1c(O)c(C=NC2CCCC(C)C2C)sc1=S (stereo unspecified)	Shiga inhibitor 109.8, CHX counter 50.6, Marburg entry inh inconclusive
Cc1cnc(NC(=O)Cc2ccc(C)c(C)c2)s1	Shiga inhibitor 47, CHX counter 20, Marburg entry inh inconclusive, Lassa entry inh inconclusive
COc1ccc(-c2nnc(SCC(=O)Nc3c(Cl)cc(Cl)cc3C(=O)O)o2)cc1	none (no result: Shiga inhibitor, CHX counter)
CCCCS(=O)(=O)/C=C\C=C/S(=O)(=O)CCCC	Marburg entry inh inconclusive, Lassa entry inh 11µM
COc1ccc(Cn2c(C3CC3)nc3ccc(NC(=O)c4cccnc4)cc3c2=O)cc1	Shiga inhibitor 54, CHX counter 22, Marburg entry inh inconclusive
COc1ccc(/C=C/c2nc(-c3ccccc3O)n[nH]2)cc1	Shiga inhibitor 74, CHX counter 70, Marburg entry inh inconclusive, Lassa entry inh inconclusive
COC(=O)c1sc2nc(N)c(C#N)cc2c1N	Shiga inhibitor 73, CHX counter 30, Lassa entry inh inconclusive
c1csc(Cc2nc3ccccc3[nH]2)c1	CHX counter 23.7, Marburg entry inh inconclusive, Lassa entry inh inconclusive
